# Inconclusive results are not listed. A call without a number means that no potency is given here. The source made the active and inactive calls. The call rests on the fitted dose curve; in most records, active means well fitted cell-killing curve with a large enough effect; inconclusive means small, poorly fitted or top-dose-only effect; inactive means flat fitted curve, though single readings scatter.
# Test: qHTS of pediatric cancer cell lines to identify multiple opportunities for drug repurposing: Primary screen for BT-12 cells (AID 1347101); further: nearly all actives have a fitted effect of over 25% in size
# Details: BT-12 viability, CellTiter-Glo luminescence, 48 h; series mostly up to 57.3 µM
# From the text: Drug repurposing or repositioning has been offered as a strategy for drug development in oncology programs. This approach has special potential for childhood cancers and other rare or orphan diseases, where the expected return on new drug development has been a disincentive to pharmaceuticals.
# In this project we exploit the poly-pharmacology of drugs to discover new indications via phenotypic screening of a panel of 19 well-characterized cell lines derived from solid tumors seen in children and adolescents. The goal is to identify approved drugs with previously unrecognized anticancer properties that has the potential to reveal new mechanisms and biological processes involved in carcinogenesis or drug resistance. We employed a titration-based paradigm (quantitative high-throughput screening or qHTS), where all compounds were tested at multiple concentrations for their effect on cell viability. Concentration-response curves (CRCs) were derived directly from the primary screen, and both potency and efficacy values were used to identify compounds with robust bioactivity profiles. We screened the NIH Chemical Genomics Center (NCGC) Pharmaceutical Collection (NPC) and Mechanism Interrogation Plate (MIPE) small molecule collections of approved and investigational compounds against these cell lines; and measured metabolically active cells after 48 hours of compound treatment as a proxy for cell viability.
# Assay Submitter: Nathalia J. Martinez, National Center for Advancing Translational Sciences, National Institutes of Health, Rockville, MD, USA; email: natalia.martinez@nih.gov
# [1] Shen, M et al. Quantitative high-throughput phenotypic screening of pediatric cancer cell lines identifies multiple opportunities for drug repurposing. Oncotarget 2017 Dec 19;9(4):4758-4772. PMID 29435139.
# The cells were obtained from University of North Carolina (UNC), Pediatric Preclinical Testing Program (PPT), and Coriell Institute (CI).
# qHTS cell viability assay:
# Cells were assayed in growth media at a density of 500-1,000 cells/well. Five microliters of cells were dispensed into 1,536-well, white, solid-bottom, TC-treated plates (Greiner Bio One) using a multidrop dispenser and incubated at 37 degrees C, 5% CO2, under a humidified atmosphere for 5 hours. Twenty-three nanoliters of compounds and controls (neutral control DMSO or positive control bortezomib at final concentration of 2.3 µM) were subsequently transferred by Kalypsys pintool. For primary screens, the MIPE collection was tested at 11-point dilutions (final concentrations range from 0.78 nM to 46 µM) and the NPC collection at 8-point dilutions (final concentrations range from 0.59 nM to 46 µM). Compounds tested in follow-up screens were assayed at 11-point dilutions. Cells were incubated for 48 hours, followed by addition of 3 µL of CellTiter-Glo (Promega). After a 15 min incubation at room temperature, samples were analyzed for luminescence intensity using a ViewLux High-throughput CCD imager equipped with clear filters.
# Potency means the concentration at half of the fitted maximal effect.
row,Structure (SMILES),Potency
1,CCN(CC)CCNc1ccc(CO)c2sc3ccccc3c(=O)c12,13.8 µM (active)
2,NC1CCN(c2nc3c(cc2F)c(=O)c(C(=O)O)cn3-c2ccc(F)cc2F)C1 (stereo not given),inactive
3,O=C(CCN1CCN2CCCC2C1)N1c2ccccc2Sc2ccc(Cl)cc21 (stereo not given),inactive
4,CCCCCCCCCCCCCCC[C@H](O)[C@@H](N)CO,inactive
5,Cc1c(-c2ccccc2)oc2c(C(=O)OCCN3CCCCC3)cccc2c1=O,inactive
6,CCC(CC)(CC(=O)Nc1cccc(/C=C/c2nc(C3CCC3)cs2)c1)C(=O)O,inactive
7,CCN(CC)CCNC(=O)c1cc(Br)c(N)cc1OC,inactive
8,CC(=O)O[C@H]1C[C@@H]2CC[C@@H]3[C@H](CC[C@@]4(C)[C@H]3C[C@H]([N+]3(C)CCCCC3)[C@@H]4OC(C)=O)[C@@]2(C)C[C@@H]1N1CCCCC1,inactive
9,CCCCCCCCCCCCOCCOCCOCCOCCOCCOCCOCCOCCOCCO,6.92 µM (active)
10,O=C1OC(CN2CCOCC2)CN1/N=C/c1ccc([N+](=O)[O-])o1 (stereo not given),inactive
11,O=C(O)C1(C(=O)O)CCC1.[NH2-].[NH2-].[Pt+2],inactive
12,CCc1oc2ccccc2c1C(=O)c1cc(I)c(O)c(I)c1,inactive
13,CC(=O)NCCCCCC(=O)O,inactive
14,CCCc1ncc(C[n+]2ccccc2C)c(N)n1,inactive
15,Cc1cccc(C)c1NC(=O)CN1CCCCCC1,inactive
16,CN(C)CCOC(c1ccc(Cl)cc1)c1ccccn1 (stereo not given),inactive
17,CCc1oc2ccccc2c1C(=O)c1cc(Br)c(O)c(Br)c1,inactive
18,CCCCN=C(N)N=C(N)N,inactive
19,COc1cc(C(=O)NCc2ccc(OCCN(C)C)cc2)cc(OC)c1OC,inactive
20,CCOc1ccccc1C(N)=O,inactive

row,Structure (SMILES),Potency
1,N/C(=N\N=C\c1ccc(Cl)cc1)N/N=C/c1ccc(Cl)cc1,inactive
2,CN(C)CCOC(=O)C(c1ccccc1)C1(O)CCCC1 (stereo not given),inactive
3,O=C1C(=O)c2ccccc2C(O)=C1C1CCC(c2ccc(Cl)cc2)CC1 (stereo not given),inactive
4,C[C@@H](O)[C@H]1C(=O)N2C(C(=O)O)=C(S[C@@H]3CN[C@H](CNS(N)(=O)=O)C3)[C@H](C)[C@H]12,inactive
5,CC(C)NCC(O)c1ccc2ccccc2c1 (stereo not given),inactive
6,CCCCCCCCCCCCCCCC(=O)O,inactive
7,COc1ccc(-c2cc(C(F)F)nn2-c2ccc(S(N)(=O)=O)cc2)cc1F,inactive
8,COc1ccc(C(=O)c2ccccc2)c(O)c1,inactive
9,O=S(c1cc(Cl)cc(Cl)c1O)c1cc(Cl)cc(Cl)c1O,inactive
10,CCOC(=O)[C@H](CCc1ccccc1)N[C@@H](C)C(=O)N1[C@H](C(=O)O)C[C@@H]2CCC[C@@H]21,inactive
11,FC(F)(F)C(F)(F)C(F)(F)C(F)(F)C(F)(F)C(F)(F)C(F)(F)C(F)(F)Br,inactive
12,CCN1/C(=C/C=C/c2sc3ccccc3[n+]2CC)Sc2ccccc21,0.601 µM (active)
13,O=C(O)C(Cc1cc(I)c(O)c(I)c1)c1ccccc1 (stereo not given),inactive
14,O=C(NCCc1c[nH]c2ccccc12)c1cccnc1,inactive
15,CC(=O)Oc1ccc(C)cc1,inactive
16,O=C1C(CCS(=O)c2ccccc2)C(=O)N(c2ccccc2)N1c1ccccc1 (stereo not given),inactive
17,OC1C(O)C(O)C(O)C(O)C1O (stereo not given),inactive
18,CC(C)Cn1cnc2c1c(=O)n(C)c(=O)n2C,inactive
19,COc1cc(N)c(Cl)cc1C(=O)NC1CCN(Cc2ccccc2)CC1,inactive
20,OCCOCCN1CCN(C2=Nc3ccccc3Sc3ccccc32)CC1,inactive

# From PubChem BioAssay (NCATS)
